Source: PubChem BioAssay
In the library only some 7.7% were active in any assay of this set; here they are far more common.
FMDV antiviral = High Throughput Screening for Foot and Mouth Disease Virus Antivirals. FMDV antiviral cell-based qHTS. Potency, µM (titrated, usually from 57.9 µM), without a hit: at the highest dose activity change, negative = inhibition, actives largely listed as inhibitors. 410,000 tested, 1.2% active. AID 1159524, 2015; calls by dose curve; tested in HEK293T cells; note: read-out not given here; potency is the fitted concentration of half-maximal effect; nearly all actives have a fitted effect of over 45% in size
RE007 growth inh = qHTS Assay for Inhibitors of the HIV-1 protein Vpr. Potency, µM (top dose mostly 92.2 µM), inactives show top-dose activity change, negative = less growth, actives largely listed as inhibitors. 360,000 tested, 0.21% active. S. pombe RE007 Vpr strain, BacTiter-Glo ATP luminescence, 24 h; active = well fitted falling curve with a large enough effect; inconclusive = small, poorly fitted or top-dose-only effect; inactive = no such curve, though single readings can be large or run the other way; note: potency is the fitted concentration of half-maximal effect; nearly all actives have a fitted effect of over 50% in size
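Fission yeast strain RE007, carrying one chromosomally integrated HIV-1 vpr copy, was seeded at OD 0.01 in PMG+AL medium with 23 nL pinned compound. After 24 h at 30 °C and 99% humidity, viability was read by BacTiter-Glo luminescence.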
FBPA Giardia inh = qHTS Assay for Inhibitors of Fructose-1,6-bisphosphate Aldolase from Giardia Lamblia | A8B2U2 | purified Giardia FBPA | Potency, µM (top dose mostly 59.6 µM), for inactives: at the highest dose activity, negative = inhibition, hits mostly inhibitors | 290,000 tested, 0.71% active | AID 2451, 2010; note: potency is the fitted concentration of half-maximal effect; nearly all actives have a fitted effect of over 55% in size
Target sequence (A8B2U2 whole entry, looked up): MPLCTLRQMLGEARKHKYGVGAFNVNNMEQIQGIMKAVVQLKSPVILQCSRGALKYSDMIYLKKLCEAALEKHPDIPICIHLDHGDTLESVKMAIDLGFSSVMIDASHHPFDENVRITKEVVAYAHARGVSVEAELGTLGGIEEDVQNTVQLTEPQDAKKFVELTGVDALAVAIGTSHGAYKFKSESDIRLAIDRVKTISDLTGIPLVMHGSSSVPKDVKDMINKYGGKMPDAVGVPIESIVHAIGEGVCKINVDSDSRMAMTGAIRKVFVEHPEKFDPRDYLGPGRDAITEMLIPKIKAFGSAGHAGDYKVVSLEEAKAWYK
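40 nM FBPA preincubated 10 min at RT with compound (up to 57.5 uM final), then substrate plus GAPDH/TPI/NAD/arsenate coupling and diaphorase/resazurin added. Fluorescence read after 20 min at RT, 525/598 nm.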
TbPYK inhibitor = qHTS of Trypanosoma Brucei Inhibitors; pyruvate kinase (Trypanosoma brucei), Q57TT1; 410,000 tested, 0.12% active; Potency, µM (top dose mostly 76.8 µM), for the others: top-dose activity, negative = inhibition, hits mostly inhibitors; TbPYK enzyme, Kinase-Glo Plus ATP luminescence, 45 min; note: potency is the fitted concentration of half-maximal effect; nearly all actives have a fitted effect of over 50% in size
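Glycolytic pyruvate kinase of T. brucei was incubated with substrate, test compound and 130 uM ADP for 45 minutes at room temperature. Luminescent Kinase-Glo Plus signal was measured after 10 minutes.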
Sm TGR inh = qHTS Assay for the Inhibitors of Schistosoma Mansoni Peroxiredoxins | Schistosoma mansoni thioredoxin glutathione reductase (TGR), Q962Y6 | purified TGR, DTNB reduction, TNB absorbance 405 nm | Potency, µM (series often up to 114 µM), for the others: top-dose activity change, negative = inhibition, most hits filed as inhibitors | 360,000 tested, 3% active | AID 485364, 2010; note: potency is the fitted concentration of half-maximal effect; nearly all actives have a fitted effect of over 60% in size
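Kinetic colorimetric format: TGR-catalysed, NADPH-driven DTNB reduction monitored via TNB absorbance. Enzyme dispensed at 20 nM; compound exposure 15 min at room temperature before reaction start.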
HCMV inh = qHTS Assay for inhibitors of the human cytomegalovirus (HCMV); HFF cells, HCMV-luciferase reporter, 72 h; hits give low values; activity change, negative = inhibition, % at 57.5 µM; 410,000 tested, 4.5% active; in the data active = activity change below about -60%; inconclusive = no clear call, values can overlap the other calls; inactive = above about -39%
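Steps: HFFs plated, 16 h 37C; compounds added; HCMV-luciferase added to MOI 1 PFU/cell; 72 h 37C; OneGlo reagent, 5 min room temperature; luminescence read, normalized to controls.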
Starred values were filed as active, the others as inactive; ? = inconclusive; nt = no result given; [ ] = dose if it differs, or a comment. Unless noted, calls come from the whole dose curve; as a rule, active = well fitted curve in the direction sought with a large enough effect; inconclusive = small, poorly fitted or top-dose-only effect, or another doubt; inactive = no such curve, though single readings can be large; an effect the other way counts as inactive or inconclusive. % is set by controls: 0 for no effect and ±100 for the full control effect.

SMILES	FMDV antiviral	RE007 growth inh	FBPA Giardia inh	TbPYK inhibitor	Sm TGR inh	HCMV inh
Cc1ccccc1OCC(=O)N(Cc1ccc(C(C)C)cc1)C1CCS(=O)(=O)C1 (stereo unspecified)	-18.6%	nt	nt	0.8%	-0.7%	4.9
CCN1C(=NCCc2c[nH]c3ccccc23)N[C@@H](c2ccccc2)C(C(=O)OC)=C1C	nt	nt	?	nt	-2.9%	nt
CCCC(=O)NCC(c1cccs1)S(=O)(=O)c1ccc(Cl)cc1 (stereo unspecified)	25.9%	5.8%	nt	0.9%	-15.8%	-102.9*
CCCCN1CC(COCc2ccccc2)Oc2cccc(N3CCCCC3)c2S1(=O)=O (stereo unspecified)	nt	nt	nt	nt	nt	-12.9
COC(=O)C(C(C)=O)C(NC(=O)NCc1ccccc1)c1ccccc1 (stereo unspecified)	nt	nt	-0.6%[12.9 µM]	nt	nt	nt
Cc1nnsc1S(=O)c1ccc(Cl)cc1 (stereo unspecified)	-22.2%	-1.7%	2.3%	4.3%	-2.9%	?
CCOC(=O)CCCc1ccc(/C(C)=N/NC(=S)NC)cc1	-20.7%	-9.1%	-8.8%	2.9%	-8.7%	-95.0*
COc1ccc(/C=C(/NC(=O)c2cccs2)C(=O)N2CCOCC2)cc1OC	-16.1%	-8.9%	-7.1%	-2.9%	-12.7%	0.9
CC(=O)c1cccc(OCc2cc(C(=O)N(C)Cc3cnccn3)no2)c1	38.8%	1.4%	-7.1%	-1.8%	-4.4%	131.1
Cc1ccc2nc(-c3ccc(Cl)c(NC(=O)c4ccc5c(c4)OCCO5)c3)oc2c1	61.1%	nt	nt	-2.5%	7.9%	8.2
CC(=NNC(=S)N1CCCCCC1)c1cccc2cccnc12	21.1%	2.0%	nt	-17.4%	nt	-74.9*
Clc1ccc(N=c2ssnc2Cl)cc1	?	?	?	25.1µM*	?	-26.5
COC1C(O)C(C)OC(OC2CCC3(C)C(CCC4C3C(O)CC3(C)C(C5=CC(=O)OC5)CCC43O)C2)C1O (stereo unspecified)	-20.8%	29.8%	nt	0.3%	nt	-99.5*
CN(C)S(=O)(=O)c1cccc(-c2nnc(-c3ccccc3)o2)c1	15.3%	2.2%	7.0%	2.0%	14.9%	-105.2*
Nc1ccc(Oc2ncccn2)cc1	3.8%	-11.3%	?	-5.8%	35.5µM*	-21.6
CCN(CC)C(=O)[C@H]1C[C@H](CC(=O)NCCCn2ccnc2)C(=O)N2CCc3c([nH]c4cc(-c5ccco5)ccc34)[C@]12C	-11.4%	-2.5%	nt	4.2%	nt	-11.5
CC(=O)N1CCc2c(sc3c2c(=O)n(-c2ccccc2)c(=O)n3CC(=O)Nc2ccccc2)C1	26.6%	nt	nt	-2.2%	-1.5%	52.5
CC(=O)c1cccc(NC(=O)Cn2nc(C(F)(F)F)c3c2CCC3)c1	-17.5%	nt	nt	1.0%	5.6%	-0.2
CCNc1ccccc(C(=O)/C=C/c2ccc3c(c2)OCO3)c1=O	?	-17.2%	?	-18.2%	2.51µM*	-2.1
Cc1cccc(NC(=O)c2cc3c(n(-c4ccccc4)c2=O)CCCC3=O)n1	-8.9%	1.7%	?	-3.0%	31.6µM*	49.5
COc1ccc(CCN2C(=O)CS/C2=N\NC(=O)c2ccc(C(C)(C)C)cc2)cc1OC	31.6µM*	5.2%	-0.1%	-4.2%	6.6%	1.2
Cn1c(N2CCN(S(=O)(=O)c3ccc(Cl)cc3)CC2)nc2ccccc21	?	-9.1%	3.4%	1.6%	-2.4%[57.1 µM]	-60.7*
COC(=O)c1ccc(C(NC(=O)OCc2ccccc2)/C(=C/[C@@H](C)C(=O)N[C@@H](CO)Cc2ccccc2)c2cccnc2)cc1 (stereo partly specified)	nt	nt	-2.0%	nt	nt	nt
N#Cc1ccc(/C=C/C(=O)c2ccco2)cc1	-9.1%	17.8µM*	-7.2%	-3.1%	?	?
O=C(NCc1cccc(F)c1)c1cccc(OC2CCN(C(=O)C3CC3)CC2)c1	28.2µM*	2.7%	nt	-2.6%	-5.0%	?
SMILES	FMDV antiviral	RE007 growth inh	FBPA Giardia inh	TbPYK inhibitor	Sm TGR inh	HCMV inh
COc1ccc(OCc2nc3ccccc3n2Cc2ccccc2Cl)cc1	-19.1%	nt	nt	-7.5%	1.5%	2.5
CCN1CCN(C(c2cccc(Cl)c2)c2c(O)cc(C)n(CCOC)c2=O)CC1 (stereo unspecified)	-20.4%	nt	nt	-6.7%	5.62µM*	-27.3
Cc1ccc(C2C(C#N)=C(N)SC(N)=C2C#N)o1	nt	nt	?	nt	22.4µM*	nt
O=C(c1ccccn1)N1CCN(S(=O)(=O)c2ccccc2)CC1	-16.8%	26.4%	4.8%	4.1%	1.3%	-94.2*
CCOC(=O)c1c(-c2cccc([N+](=O)[O-])c2)csc1N	-22.9%	-13.2%	-26.8%	-10.7%	1.0%	?
CC(CC1C(C#N)=C(N)OC2=C1C(=O)CCC2)c1ccccc1 (stereo unspecified)	-11.5%	0.0%	-17.4%	-4.7%	1.26µM*	-9.3
COc1ccc(NS(=O)(=O)c2cc(NC(=O)c3cnccn3)ccc2N2CCCC2)cc1	42.8%	-1.1%	-24.4%	-13.5%	-12.3%	?
CCc1cc(=S)n2c([nH]c3ccccc32)c1C#N	?	-5.7%	3.0%	?	1.58µM*	nt
Cc1ccc2nc(-c3ccco3)c(Cc3ccccc3C(F)(F)F)n2c1	nt	nt	nt	nt	nt	-2.3
CC(C)N1CCN(C(=O)c2ccc(NC(=O)c3ccc(Br)o3)cc2)CC1	-7.5%	4.0%	nt	-4.0%	22.4µM*	-18.0
CCOc1cc(CNc2ccc3c(c2)OCCO3)cc(Br)c1OC	25.1µM*	-26.3%	-10.7%	-10.0%	11.1%	-86.5*
S=C(NCc1ccco1)Nc1cccc(Cl)c1Cl	30.9%	23.9%	0.6%	-1.1%	7.94µM*	-19.1
COc1ccc(N2CCN(S(=O)(=O)c3ccc(CC(C)C)cc3)CC2)cc1	-7.8%	nt	nt	-4.9%	-7.7%	7.6
NS(=O)(=O)c1ccc(N/N=C/c2cn(-c3ccccc3)nc2-c2cccs2)c([N+](=O)[O-])c1	?	-8.0%	7.3%	6.1%	4.0%	-113.0*
CCCSc1ccc([C@@H]2[C@@H]3C(=O)N(C)C(=O)[C@@H]3[C@]3(C(=O)OC)CCCN23)cc1OC	-14.4%	9.1%	nt	-18.8%	20µM*	nt
Cc1ccc(C)c(S(=O)(=O)c2nnn3c2nc(NC2CCCC2)c2sccc23)c1	?	nt	nt	-0.6%	10.5%	-106.6*
O=C(NC(=S)Nc1ccc(Cc2ccncc2)cc1)c1ccccc1F	-20.3%	-14.4%	-21.5%	-8.2%	nt	-99.2*
COc1ccc(CCNC(=O)c2cnn(-c3cccc(C)c3)c2C2CCNCC2)cc1OC	9.8%	nt	nt	-0.3%	-1.9%	8.4
O=C(Cc1csc(-c2ccccc2)n1)NCc1ccco1	5.5%	-6.9%	0.2%	-3.6%	39.8µM*	-13.4
Cc1cccnc1CCNC(=O)c1ccc(OC2CCN(Cc3ccccn3)CC2)cc1	?	-18.2%	nt	10.0%	-30.2%	-36.0
Cc1ccc(CNC(=O)c2cc3cc(C)ccc3n2C)cc1	-0.5%	nt	nt	0.4%	-3.0%	?
